{"source": "PubChem BioAssay", "key": {"[1]": {"assay": "HepG2 liver cancer cell viability effects, profiling panel, resazurin fluorescence, 24 h, PK04 Diversity Set (AID 1172)", "conditions": "higher = more signal"}, "[2]": {"assay": "basal S. cerevisiae growth modulation, no modifier, primary screen, OD600, strain BY4716, 24 h, basal condition (AID 1173)", "conditions": "OD600, 24 h, higher = more signal, called active from +8 up or from −8 down"}, "[3]": {"assay": "MM1S myeloma cell viability, profiling panel, resazurin fluorescence, basal, 24 h, PK04 Diversity Set (AID 1174);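 note: MM1S multiple myeloma cell line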", "conditions": "higher = more signal, called active from +8 up or from −8 down"}, "[4]": {"target": "Dihydroorotate dehydrogenase (quinone), mitochondrial (Plasmodium falciparum (isolate 3D7)) (UniProt Q08210)", "sequence (Q08210 whole entry, looked up)": "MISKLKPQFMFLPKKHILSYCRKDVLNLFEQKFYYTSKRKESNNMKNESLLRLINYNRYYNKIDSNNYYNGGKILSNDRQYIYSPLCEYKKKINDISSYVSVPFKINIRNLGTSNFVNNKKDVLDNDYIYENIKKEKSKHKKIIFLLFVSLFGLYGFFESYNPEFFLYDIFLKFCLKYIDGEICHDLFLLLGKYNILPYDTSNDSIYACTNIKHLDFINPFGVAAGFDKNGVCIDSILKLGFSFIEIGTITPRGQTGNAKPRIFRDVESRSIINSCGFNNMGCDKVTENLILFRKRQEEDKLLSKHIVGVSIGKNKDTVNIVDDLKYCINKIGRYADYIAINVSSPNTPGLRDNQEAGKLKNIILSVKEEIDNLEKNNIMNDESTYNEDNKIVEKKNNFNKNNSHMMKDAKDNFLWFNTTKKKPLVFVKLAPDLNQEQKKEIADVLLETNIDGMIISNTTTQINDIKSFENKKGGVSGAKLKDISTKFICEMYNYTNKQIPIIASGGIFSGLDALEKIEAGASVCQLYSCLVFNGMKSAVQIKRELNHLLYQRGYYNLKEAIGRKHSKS", "assay": "PfDHODH enzyme inhibitors, primary screen, biochemical, C-terminal His tag, absorbance 600 nm (AID 1175);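 note: recombinant parasite enzyme with a five histidine tag at its C terminus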", "conditions": "DCIP absorbance 600 nm, higher = more signal, called active from +8 up or from −8 down"}, "[5]": {"assay": "P. aeruginosa biofilm formation inhibitors, primary screen, strain PAO1, LB-PBS medium, absorbance 600 nm (AID 1176)", "conditions": "P. aeruginosa PAO1 growth/biofilm, A600, 12 h; higher = more signal"}, "[6]": {"assay": "S. cerevisiae RM11-1a growth modifiers, primary screen, strain RM11-1a, OD600, basal, 24 h (AID 1177);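 note: cultures grown under basal conditions with no added stressor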", "conditions": "OD600, 24 h, higher = more signal, called active from +8 up or from −8 down"}, "[7]": {"assay": "E. coli acrAB mutant growth effects, primary screen, E. coli filamentation inducers, strain DRC39, OD650, 24 h (AID 1178);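 note: growth measured as culture turbidity by optical density at 650 nm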", "conditions": "higher = more signal, called active from +8 up or from −8 down"}, "[8]": {"assay": "E. coli acrAB mutant growth effects, primary screen, E. coli filamentation inducers, strain DRC39, OD650, 48 h (AID 1179);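 note: screen aims at cell division blockers that make cells filament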", "conditions": "E. coli DRC39 delta-acrAB growth, higher = more signal, called active from +8 up or from −8 down"}, "[9]": {"assay": "RPMI8226 myeloma cell viability, profiling panel, resazurin fluorescence, basal, 24 h, PK04 Diversity Set (AID 1180);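 note: RPMI8826 multiple myeloma cell line at 5000 cells per well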", "conditions": "higher = more signal"}, "[10]": {"target": "E3 ubiquitin-protein ligase XIAP (Homo sapiens) (UniProt P98170)", "sequence (P98170 whole entry, looked up)": "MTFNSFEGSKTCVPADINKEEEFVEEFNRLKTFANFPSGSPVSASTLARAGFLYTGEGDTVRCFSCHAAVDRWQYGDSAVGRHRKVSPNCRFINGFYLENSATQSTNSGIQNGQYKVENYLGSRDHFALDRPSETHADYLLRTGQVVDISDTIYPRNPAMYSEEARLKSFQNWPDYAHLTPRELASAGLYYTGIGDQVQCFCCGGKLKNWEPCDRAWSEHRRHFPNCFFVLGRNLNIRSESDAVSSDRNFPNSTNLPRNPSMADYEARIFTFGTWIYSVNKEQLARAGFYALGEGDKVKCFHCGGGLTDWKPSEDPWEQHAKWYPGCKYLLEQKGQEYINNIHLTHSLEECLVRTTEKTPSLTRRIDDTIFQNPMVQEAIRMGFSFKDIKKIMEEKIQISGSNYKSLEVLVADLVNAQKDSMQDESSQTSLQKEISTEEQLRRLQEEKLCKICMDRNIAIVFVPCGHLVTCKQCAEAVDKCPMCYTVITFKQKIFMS", "assay": "XIAP binders, primary screen, biophysical, small-molecule microarray, fluorescence 635 nm (AID 1181);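 note: score merges 667 nm emission and signal to noise over triplicate slides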", "conditions": "small-molecule microarray binding, higher = more signal"}, "[11]": {"tested_on": "XIP peptide (Xip251-270) binding", "assay": "small-molecule binders of XIP peptide, primary screen, biochemical, small-molecule microarray, fluorescence 635/667 nm, 0.1 µg/mL protein (AID 1182)", "conditions": "fluorescent protein binding, 635 nm, higher = more signal, called active from +8 up or from −8 down"}, "[12]": {"tested_on": "XIP peptide (Xip251-270)", "assay": "small-molecule binders of XIP peptide, primary screen, biochemical, small-molecule microarray, fluorescence 635/667 nm, 0.5 µg/mL protein (AID 1183)", "conditions": "small-molecule microarray binding, fluorescence 635 nm; higher = more signal"}, "[13]": {"assay": "Plasmodium falciparum growth inhibition, primary screen, strain 3D7, DAPI fluorescence, 100 nL (AID 1184);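 note: parasites grown inside human red blood cells in medium with human serum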", "conditions": "P. falciparum 3D7 growth, 3 d, higher = more signal"}, "[14]": {"target": "Homeobox protein Hox-A13 (Mus musculus) (UniProt Q62424)", "sequence (Q62424 whole entry, looked up)": "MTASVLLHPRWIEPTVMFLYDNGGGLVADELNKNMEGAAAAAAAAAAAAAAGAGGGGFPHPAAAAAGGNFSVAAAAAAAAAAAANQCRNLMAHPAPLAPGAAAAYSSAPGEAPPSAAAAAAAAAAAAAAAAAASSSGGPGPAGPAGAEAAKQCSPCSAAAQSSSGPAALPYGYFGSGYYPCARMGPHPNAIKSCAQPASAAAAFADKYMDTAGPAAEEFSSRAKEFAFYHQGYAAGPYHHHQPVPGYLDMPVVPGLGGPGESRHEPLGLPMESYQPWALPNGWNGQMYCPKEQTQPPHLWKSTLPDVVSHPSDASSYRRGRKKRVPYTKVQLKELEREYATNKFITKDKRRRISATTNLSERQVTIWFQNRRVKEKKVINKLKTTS", "assay": "inhibitors of HoxA13-DNA binding, primary screen, biochemical, fluorescence polarization, labeled oligonucleotide (AID 1185)", "conditions": "15 min, higher = more signal, called active from +8 up or from −8 down"}, "[15]": {"assay": "inhibitors of hydroxyurea-induced Chk1 phosphorylation, primary screen, imaging, HeLa, phospho-Chk1 antibody, percent positive cells (AID 1186)", "conditions": "hydroxyurea-induced phospho-Chk1 immunofluorescence imaging, higher = more signal"}, "[16]": {"assay": "inhibitors of hydroxyurea-induced Chk1 phosphorylation, primary screen, imaging, HeLa, phospho-Chk1 nuclear intensity (AID 1187)", "conditions": "hydroxyurea-induced phospho-Chk1 immunofluorescence imaging, higher = more signal"}}, "note": "Active and inactive are the calls of the source. Unless noted, the rule behind the calls is not given here.", "data": [{"compound": "CO[C@H]1O[C@H](CO)[C@@H](OC(=O)Nc2ccccc2)[C@H](OC(=O)Nc2ccccc2)[C@@H]1OC(=O)Nc1ccccc1", "values": [{"measurement": "z-score", "setting": "[1]", "value": -0.72}, {"measurement": "z-score", "setting": "[2]", "value": "0.56 (inactive)"}, {"measurement": "z-score", "setting": "[3]", "value": "-1.73 (inactive)"}, {"measurement": "composite z-score", "setting": "[4]", "value": "0.202 (inactive)"}, {"measurement": "z-score", "setting": "[5]", "value": "-0.826 (inactive)"}, {"measurement": "z-score", "setting": "[6]", "value": "1.22 (inactive)"}, {"measurement": "z-score", "setting": "[7]", "value": "0.576 (inactive)"}, {"measurement": "z-score", "setting": "[8]", "value": "0.667 (inactive)"}, {"measurement": "z-score", "setting": "[9]", "value": -1.15}, {"measurement": "composite z-score", "setting": "[10]", "value": 0.178}, {"measurement": "composite z-score", "setting": "[11]", "value": "0.228 (inactive)"}, {"measurement": "composite z-score", "setting": "[12]", "value": 0.642}, {"measurement": "z-score", "setting": "[13]", "value": -1.43}, {"measurement": "z-score", "setting": "[14]", "value": "-6.12 (inactive)"}, {"measurement": "z-score", "setting": "[15]", "value": "0.0303 (inactive)"}, {"measurement": "z-score", "setting": "[16]", "value": "0.502 (inactive)"}]}, {"compound": "COc1cc2c(cc1OC)CN(C(=O)[C@H]1[C@@H]3C(=O)O[C@@H](c4ccccc4)[C@@H](c4ccccc4)N3[C@@H](c3ccc(O)cc3)[C@]13C(=O)Nc1ccc(C#CCCO)cc13)CC2", "values": [{"measurement": "z-score", "setting": "[1]", "value": -0.29}, {"measurement": "z-score", "setting": "[2]", "value": "0.966 (inactive)"}, {"measurement": "z-score", "setting": "[3]", "value": "0.577 (inactive)"}, {"measurement": "composite z-score", "setting": "[4]", "value": "0.857 (inactive)"}, {"measurement": "z-score", "setting": "[5]", "value": "0.393 (inactive)"}, {"measurement": "z-score", "setting": "[6]", "value": "1.16 (inactive)"}, {"measurement": "z-score", "setting": "[7]", "value": "0.0945 (inactive)"}, {"measurement": "z-score", "setting": "[8]", "value": "-0.712 (inactive)"}, {"measurement": "z-score", "setting": "[9]", "value": 0.756}, {"measurement": "composite z-score", "setting": "[10]", "value": -0.249}, {"measurement": "composite z-score", "setting": "[11]", "value": "0.22 (inactive)"}, {"measurement": "composite z-score", "setting": "[12]", "value": 0.798}, {"measurement": "z-score", "setting": "[13]", "value": -1.56}, {"measurement": "z-score", "setting": "[14]", "value": "-3.49 (inactive)"}, {"measurement": "z-score", "setting": "[15]", "value": "0.113 (inactive)"}, {"measurement": "z-score", "setting": "[16]", "value": "0.393 (inactive)"}]}, {"compound": "CC(C)c1ccc(NN2C(C(O)c3ccc(B(O)O)cc3)C=CC3C(=O)N(c4ccccc4)C(=O)C32)cc1", "note": "(stereo not given)", "values": [{"measurement": "z-score", "setting": "[1]", "value": -1.18}, {"measurement": "z-score", "setting": "[2]", "value": "0.278 (inactive)"}, {"measurement": "z-score", "setting": "[3]", "value": "-1.2 (inactive)"}, {"measurement": "composite z-score", "setting": "[4]", "value": "-0.388 (inactive)"}, {"measurement": "z-score", "setting": "[5]", "value": "1.12 (inactive)"}, {"measurement": "z-score", "setting": "[6]", "value": "0.728 (inactive)"}, {"measurement": "z-score", "setting": "[7]", "value": "-0.329 (inactive)"}, {"measurement": "z-score", "setting": "[8]", "value": "-0.543 (inactive)"}, {"measurement": "z-score", "setting": "[9]", "value": -0.948}, {"measurement": "composite z-score", "setting": "[10]", "value": -0.119}, {"measurement": "composite z-score", "setting": "[11]", "value": "1.04 (inactive)"}, {"measurement": "composite z-score", "setting": "[12]", "value": 0.665}, {"measurement": "z-score", "setting": "[13]", "value": 0.101}, {"measurement": "z-score", "setting": "[14]", "value": "-4.18 (inactive)"}, {"measurement": "z-score", "setting": "[15]", "value": "-0.337 (inactive)"}, {"measurement": "z-score", "setting": "[16]", "value": "-0.659 (inactive)"}]}, {"compound": "CC1CC/C=C\\[C@H]2OC34C=CCN(C(C)(C)C)C(=O)[C@H]3N(C(C)CO)C(=O)[C@@H]4C2C(=O)O1", "note": "(stereo not given in full)", "values": [{"measurement": "z-score", "setting": "[1]", "value": 0.0366}, {"measurement": "z-score", "setting": "[2]", "value": "-0.623 (inactive)"}, {"measurement": "z-score", "setting": "[3]", "value": "-2.21 (inactive)"}, {"measurement": "composite z-score", "setting": "[4]", "value": "-3.09 (inactive)"}, {"measurement": "z-score", "setting": "[5]", "value": "-0.525 (inactive)"}, {"measurement": "z-score", "setting": "[6]", "value": "0.723 (inactive)"}, {"measurement": "z-score", "setting": "[7]", "value": "0.606 (inactive)"}, {"measurement": "z-score", "setting": "[8]", "value": "0.771 (inactive)"}, {"measurement": "z-score", "setting": "[9]", "value": -0.0501}, {"measurement": "composite z-score", "setting": "[10]", "value": 0.501}, {"measurement": "composite z-score", "setting": "[11]", "value": "-0.323 (inactive)"}, {"measurement": "composite z-score", "setting": "[12]", "value": -1.08}, {"measurement": "z-score", "setting": "[13]", "value": 0.0549}, {"measurement": "z-score", "setting": "[14]", "value": "-5.51 (inactive)"}, {"measurement": "z-score", "setting": "[15]", "value": "0.714 (inactive)"}, {"measurement": "z-score", "setting": "[16]", "value": "-0.0558 (inactive)"}]}, {"compound": "C=C(CCCC)/C(=C/C[C@H](OC(C)=O)c1ccccc1OCCO)c1cc(C(=O)OC)ccc1OC", "values": [{"measurement": "z-score", "setting": "[1]", "value": -0.0696}, {"measurement": "z-score", "setting": "[2]", "value": "-0.863 (inactive)"}, {"measurement": "z-score", "setting": "[3]", "value": "0.911 (inactive)"}, {"measurement": "composite z-score", "setting": "[4]", "value": "-2.1 (inactive)"}, {"measurement": "z-score", "setting": "[5]", "value": "-0.824 (inactive)"}, {"measurement": "z-score", "setting": "[6]", "value": "-0.0572 (inactive)"}, {"measurement": "z-score", "setting": "[7]", "value": "0.427 (inactive)"}, {"measurement": "z-score", "setting": "[8]", "value": "0.257 (inactive)"}, {"measurement": "z-score", "setting": "[9]", "value": 0.682}, {"measurement": "composite z-score", "setting": "[10]", "value": -0.28}, {"measurement": "composite z-score", "setting": "[11]", "value": "0.0757 (inactive)"}, {"measurement": "composite z-score", "setting": "[12]", "value": -0.167}, {"measurement": "z-score", "setting": "[13]", "value": -2.66}, {"measurement": "z-score", "setting": "[14]", "value": "-3.55 (inactive)"}, {"measurement": "z-score", "setting": "[15]", "value": "-0.836 (inactive)"}, {"measurement": "z-score", "setting": "[16]", "value": "-0.714 (inactive)"}]}]}
